Source: publication PMC7862700, “An all-to-all approach to the identification of sequence-specific readers for epigenetic DNA modifications on cytosine”

Assays:
Assay in all cases: DAPPL (digital affinity profiling via proximity ligation, sequencing); 10 mM Tris-HCl pH 7.5, 50 mM NaCl, 1 mM DTT, 4% glycerol, room temperature, 30 min; GST-TFs on glutathione beads, 16-mer random dsDNA library, 0.1% formaldehyde crosslink after washing; high values mean tight binding
Settings in all cases: protein: recombinant; tags: N-terminal GST; dsDNA, one strand shown
ELK1 = target: T1, ELK1 (Homo sapiens, UniProt P19419 1-428)
T1 sequence: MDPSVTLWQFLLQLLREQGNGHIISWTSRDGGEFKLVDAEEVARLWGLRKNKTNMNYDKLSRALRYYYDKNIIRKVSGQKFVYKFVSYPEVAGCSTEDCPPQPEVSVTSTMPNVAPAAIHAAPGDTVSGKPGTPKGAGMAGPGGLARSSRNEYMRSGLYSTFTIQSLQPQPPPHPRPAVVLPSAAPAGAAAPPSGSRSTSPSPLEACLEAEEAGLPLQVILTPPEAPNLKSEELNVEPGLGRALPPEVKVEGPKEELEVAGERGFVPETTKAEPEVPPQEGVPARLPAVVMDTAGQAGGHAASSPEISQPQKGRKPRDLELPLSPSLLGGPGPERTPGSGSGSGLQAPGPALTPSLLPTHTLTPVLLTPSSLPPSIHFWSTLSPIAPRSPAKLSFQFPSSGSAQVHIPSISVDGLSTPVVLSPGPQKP
Outline: (§1)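 A tag-only sample was pooled with DNA-barcoded human transcription factors that had been expressed in yeast as GST fusions and captured on glutathione beads. The pools were incubated for 30 min at room temperature with 200 nmole of a random double-stranded 16-mer DNA library in Tris/NaCl/DTT/glycerol buffer, then washed, crosslinked with 0.1% formaldehyde, proximity-ligated (BsaI/T4 ligase, 1 h, 37 °C), PCR-amplified and sequenced on an Illumina NextSeq500. Binding signal is each hexamer's read frequency for a factor divided by its frequency for the tag-only sample.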

GABPA = target: T2, GABPA (Homo sapiens, UniProt Q06546 1-454)
T2 sequence: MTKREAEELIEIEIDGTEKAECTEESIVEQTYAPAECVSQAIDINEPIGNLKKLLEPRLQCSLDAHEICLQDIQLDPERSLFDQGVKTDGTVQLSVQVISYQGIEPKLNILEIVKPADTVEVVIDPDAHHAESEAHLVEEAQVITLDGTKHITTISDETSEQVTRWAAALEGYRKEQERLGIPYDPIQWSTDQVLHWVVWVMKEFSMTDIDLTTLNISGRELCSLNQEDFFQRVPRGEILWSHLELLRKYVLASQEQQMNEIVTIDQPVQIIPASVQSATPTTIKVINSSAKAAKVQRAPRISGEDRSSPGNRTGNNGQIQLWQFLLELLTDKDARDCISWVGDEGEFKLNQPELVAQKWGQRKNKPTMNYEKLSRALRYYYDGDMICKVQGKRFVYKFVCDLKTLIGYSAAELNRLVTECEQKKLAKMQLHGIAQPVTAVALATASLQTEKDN
Outline: as §1

ELF1 = ELF1 (Homo sapiens, UniProt P32519 1-619)
Chain of ELF1 (P32519 whole entry): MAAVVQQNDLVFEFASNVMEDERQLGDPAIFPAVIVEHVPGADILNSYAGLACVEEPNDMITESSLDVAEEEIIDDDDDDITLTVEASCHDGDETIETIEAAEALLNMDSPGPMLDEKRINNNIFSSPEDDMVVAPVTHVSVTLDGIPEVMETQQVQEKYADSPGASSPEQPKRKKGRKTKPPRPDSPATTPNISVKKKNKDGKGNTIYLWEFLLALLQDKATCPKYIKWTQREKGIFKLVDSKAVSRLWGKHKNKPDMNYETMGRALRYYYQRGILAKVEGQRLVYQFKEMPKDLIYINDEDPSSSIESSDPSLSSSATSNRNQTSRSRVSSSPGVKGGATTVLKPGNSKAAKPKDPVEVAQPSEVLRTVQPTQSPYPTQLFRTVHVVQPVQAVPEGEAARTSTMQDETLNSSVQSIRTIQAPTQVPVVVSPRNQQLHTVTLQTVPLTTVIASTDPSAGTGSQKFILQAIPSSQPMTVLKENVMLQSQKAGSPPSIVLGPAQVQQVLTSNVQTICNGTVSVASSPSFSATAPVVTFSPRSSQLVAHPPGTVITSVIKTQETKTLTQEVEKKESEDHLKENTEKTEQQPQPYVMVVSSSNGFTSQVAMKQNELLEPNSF
Outline: as §1

ETV5 = ETV5 (Homo sapiens, UniProt P41161 1-510)
Chain of ETV5 (P41161 whole entry): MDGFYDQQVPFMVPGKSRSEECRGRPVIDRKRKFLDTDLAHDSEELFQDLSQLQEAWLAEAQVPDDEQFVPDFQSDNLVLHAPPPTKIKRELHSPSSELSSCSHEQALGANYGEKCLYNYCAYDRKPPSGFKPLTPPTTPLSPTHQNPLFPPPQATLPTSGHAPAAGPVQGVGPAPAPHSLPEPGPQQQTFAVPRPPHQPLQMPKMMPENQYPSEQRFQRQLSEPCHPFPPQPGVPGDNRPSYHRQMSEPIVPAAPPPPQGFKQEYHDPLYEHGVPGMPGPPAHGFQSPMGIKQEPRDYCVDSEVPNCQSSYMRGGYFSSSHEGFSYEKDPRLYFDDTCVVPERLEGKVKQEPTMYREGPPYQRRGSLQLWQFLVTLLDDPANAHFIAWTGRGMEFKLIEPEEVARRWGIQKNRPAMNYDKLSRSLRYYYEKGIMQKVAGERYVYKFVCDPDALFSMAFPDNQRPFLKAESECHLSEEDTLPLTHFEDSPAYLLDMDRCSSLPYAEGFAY
Outline: as §1

ELF4 = ELF4 (Homo sapiens, UniProt Q99607 1-663)
Chain of ELF4 (Q99607 whole entry): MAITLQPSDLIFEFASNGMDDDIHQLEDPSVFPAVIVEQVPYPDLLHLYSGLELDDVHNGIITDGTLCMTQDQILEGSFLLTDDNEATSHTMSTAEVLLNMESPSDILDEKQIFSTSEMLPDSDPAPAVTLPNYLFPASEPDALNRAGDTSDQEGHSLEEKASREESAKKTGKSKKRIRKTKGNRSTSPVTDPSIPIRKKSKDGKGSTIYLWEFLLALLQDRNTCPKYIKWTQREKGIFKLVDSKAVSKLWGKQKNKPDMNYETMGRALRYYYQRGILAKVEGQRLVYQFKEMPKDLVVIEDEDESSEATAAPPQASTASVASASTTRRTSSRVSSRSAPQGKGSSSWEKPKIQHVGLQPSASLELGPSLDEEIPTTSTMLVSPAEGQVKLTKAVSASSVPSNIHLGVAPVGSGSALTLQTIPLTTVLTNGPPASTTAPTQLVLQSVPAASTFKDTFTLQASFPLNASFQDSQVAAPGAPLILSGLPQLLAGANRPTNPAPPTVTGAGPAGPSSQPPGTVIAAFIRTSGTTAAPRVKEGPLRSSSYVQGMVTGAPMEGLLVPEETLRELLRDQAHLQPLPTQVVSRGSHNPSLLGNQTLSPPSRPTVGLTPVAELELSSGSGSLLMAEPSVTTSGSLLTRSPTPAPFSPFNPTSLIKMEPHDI
Outline: as §1

ELK4 = target: T3, ELK4 (Homo sapiens, UniProt P28324-2 1-405)
T3 sequence: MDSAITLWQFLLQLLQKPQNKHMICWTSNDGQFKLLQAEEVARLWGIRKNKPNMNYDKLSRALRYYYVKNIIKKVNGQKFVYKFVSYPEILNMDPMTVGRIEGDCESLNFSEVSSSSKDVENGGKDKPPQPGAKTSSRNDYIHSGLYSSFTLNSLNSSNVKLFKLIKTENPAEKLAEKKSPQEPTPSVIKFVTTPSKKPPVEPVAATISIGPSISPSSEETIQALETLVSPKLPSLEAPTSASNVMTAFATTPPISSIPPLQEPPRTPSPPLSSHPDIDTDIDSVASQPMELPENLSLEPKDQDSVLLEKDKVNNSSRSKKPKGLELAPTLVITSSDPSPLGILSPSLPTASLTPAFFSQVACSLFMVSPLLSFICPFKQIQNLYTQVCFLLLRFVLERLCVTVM
Outline: as §1

ELF3 = target: T4, ELF3 (Homo sapiens, UniProt P78545 1-371)
T4 sequence: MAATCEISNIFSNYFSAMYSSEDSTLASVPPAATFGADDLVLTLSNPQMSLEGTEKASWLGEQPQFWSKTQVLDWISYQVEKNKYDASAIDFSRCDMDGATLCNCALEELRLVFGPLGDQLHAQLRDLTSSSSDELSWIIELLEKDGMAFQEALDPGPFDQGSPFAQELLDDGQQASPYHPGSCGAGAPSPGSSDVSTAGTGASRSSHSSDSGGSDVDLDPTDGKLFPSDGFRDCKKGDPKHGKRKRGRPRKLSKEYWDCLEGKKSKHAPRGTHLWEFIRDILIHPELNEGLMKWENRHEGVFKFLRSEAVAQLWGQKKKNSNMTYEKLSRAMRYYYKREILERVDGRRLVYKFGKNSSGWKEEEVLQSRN
Outline: as §1

ETV1 = ETV1 (Homo sapiens, UniProt P50549 1-477)
Chain of ETV1 (P50549 whole entry): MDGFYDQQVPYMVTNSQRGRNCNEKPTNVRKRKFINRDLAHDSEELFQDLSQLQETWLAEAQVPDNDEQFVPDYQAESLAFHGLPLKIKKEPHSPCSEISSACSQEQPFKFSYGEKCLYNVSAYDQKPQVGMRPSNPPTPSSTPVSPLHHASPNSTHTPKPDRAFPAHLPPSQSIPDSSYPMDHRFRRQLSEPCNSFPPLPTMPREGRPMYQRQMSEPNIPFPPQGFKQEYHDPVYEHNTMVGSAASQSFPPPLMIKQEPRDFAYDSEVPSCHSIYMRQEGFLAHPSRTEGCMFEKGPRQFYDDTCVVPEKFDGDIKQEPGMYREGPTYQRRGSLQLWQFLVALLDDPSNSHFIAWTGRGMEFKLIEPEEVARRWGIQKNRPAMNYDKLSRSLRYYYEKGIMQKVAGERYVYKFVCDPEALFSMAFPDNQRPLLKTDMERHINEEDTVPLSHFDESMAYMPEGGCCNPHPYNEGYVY
Outline: as §1

ERF = target: T5, ERF (Homo sapiens, UniProt P50548 1-548)
T5 sequence: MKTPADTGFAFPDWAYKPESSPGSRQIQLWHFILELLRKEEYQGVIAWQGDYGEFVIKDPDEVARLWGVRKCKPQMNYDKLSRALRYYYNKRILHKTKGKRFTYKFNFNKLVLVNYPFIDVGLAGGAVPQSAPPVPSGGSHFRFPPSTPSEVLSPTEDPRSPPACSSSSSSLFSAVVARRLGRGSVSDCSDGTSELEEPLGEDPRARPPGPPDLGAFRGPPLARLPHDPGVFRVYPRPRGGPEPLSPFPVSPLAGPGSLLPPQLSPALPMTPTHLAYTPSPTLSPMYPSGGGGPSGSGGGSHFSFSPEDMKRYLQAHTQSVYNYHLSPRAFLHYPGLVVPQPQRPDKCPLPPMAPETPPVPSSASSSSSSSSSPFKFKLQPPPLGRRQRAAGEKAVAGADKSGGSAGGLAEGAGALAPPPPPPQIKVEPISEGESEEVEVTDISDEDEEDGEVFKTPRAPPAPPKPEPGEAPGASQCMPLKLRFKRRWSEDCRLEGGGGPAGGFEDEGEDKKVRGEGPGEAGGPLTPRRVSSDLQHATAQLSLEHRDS
Outline: as §1

ETV3L = target: T6, ETV3L (Homo sapiens, UniProt Q6ZN32 1-361)
T6 sequence: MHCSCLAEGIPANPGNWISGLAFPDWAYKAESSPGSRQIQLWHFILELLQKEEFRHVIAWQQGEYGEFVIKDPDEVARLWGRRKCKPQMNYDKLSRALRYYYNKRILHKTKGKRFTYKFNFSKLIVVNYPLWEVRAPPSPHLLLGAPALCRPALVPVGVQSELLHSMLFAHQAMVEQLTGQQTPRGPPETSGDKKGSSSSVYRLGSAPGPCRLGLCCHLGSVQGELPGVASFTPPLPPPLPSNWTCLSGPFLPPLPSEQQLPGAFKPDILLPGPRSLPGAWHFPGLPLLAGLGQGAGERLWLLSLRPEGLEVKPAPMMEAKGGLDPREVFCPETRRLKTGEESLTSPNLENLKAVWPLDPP
Outline: as §1

ETV3 = target: T7, ETV3 (Homo sapiens, UniProt P41162-2 1-143)
T7 sequence: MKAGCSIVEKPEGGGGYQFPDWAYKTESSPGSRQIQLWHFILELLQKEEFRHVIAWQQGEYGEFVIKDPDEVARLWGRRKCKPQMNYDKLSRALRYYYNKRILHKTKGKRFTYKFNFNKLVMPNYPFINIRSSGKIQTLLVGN
Outline: as §1

ETV6 = ETV6 (Homo sapiens, UniProt P41212 1-452)
Chain of ETV6 (P41212 whole entry): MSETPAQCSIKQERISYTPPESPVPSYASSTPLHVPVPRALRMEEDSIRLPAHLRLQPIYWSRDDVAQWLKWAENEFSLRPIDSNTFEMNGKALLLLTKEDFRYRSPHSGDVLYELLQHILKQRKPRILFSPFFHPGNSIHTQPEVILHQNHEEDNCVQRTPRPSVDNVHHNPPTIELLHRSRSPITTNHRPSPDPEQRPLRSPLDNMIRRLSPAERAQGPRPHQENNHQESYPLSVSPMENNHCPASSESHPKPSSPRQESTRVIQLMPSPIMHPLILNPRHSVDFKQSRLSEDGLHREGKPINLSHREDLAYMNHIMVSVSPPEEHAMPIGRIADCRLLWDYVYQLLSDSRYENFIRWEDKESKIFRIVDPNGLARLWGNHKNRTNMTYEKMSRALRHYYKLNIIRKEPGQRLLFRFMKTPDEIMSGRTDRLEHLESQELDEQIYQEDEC
Outline: as §1

Sequence: GCAAAC
- binding signal (ELK1): 1.03 fold enrichment (6-mer frequency, TF over GST control)
- binding signal (GABPA): 1.01 fold enrichment (6-mer frequency, TF over GST control)
- binding signal (ELF1): 1.01 fold enrichment (6-mer frequency, TF over GST control)
- binding signal (ETV5): 1.01 fold enrichment (6-mer frequency, TF over GST control)
- binding signal (ELF4): 1.06 fold enrichment (6-mer frequency, TF over GST control)
- binding signal (ELK4): 1.02 fold enrichment (6-mer frequency, TF over GST control)
- binding signal (ELF3): 1.13 fold enrichment (6-mer frequency, TF over GST control)
- binding signal (ETV1): 1.03 fold enrichment (6-mer frequency, TF over GST control)
- binding signal (ERF): 1.01 fold enrichment (6-mer frequency, TF over GST control)
- binding signal (ETV3L): 1.05 fold enrichment (6-mer frequency, TF over GST control)
- binding signal (ETV3): 1.04 fold enrichment (6-mer frequency, TF over GST control)
- binding signal (ETV6): 1.06 fold enrichment (6-mer frequency, TF over GST control)
